Rows were chosen to be rich in hits. Some 28% of all compounds tested hit in one or more screens of this group.
CYP2C9 activ: activators of human CYP2C9; recombinant CYP2C9, luciferin-H conversion, luminescence; stronger effect = higher value; factor 1 = untreated enzyme, 0 = blocked; activation factor at 5 µM; actives 1.4% (n = 96,000);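 active = activation factor of 2 or more for CYP2C9 at a 5 µM dose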
CYP2C19 inhib: inhibitors of human CYP2C19 | actives 21% (n = 96,000) | inhibition, % at 5 µM | AID 778 | CYP2C19 Supersomes, luciferin-H EGE luminescence, 30 min;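 active = CYP2C19 inhibition above a set limit at 5 µM in the primary screen, cut at about 50% in these data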
Target sequence (P33261 whole entry, looked up): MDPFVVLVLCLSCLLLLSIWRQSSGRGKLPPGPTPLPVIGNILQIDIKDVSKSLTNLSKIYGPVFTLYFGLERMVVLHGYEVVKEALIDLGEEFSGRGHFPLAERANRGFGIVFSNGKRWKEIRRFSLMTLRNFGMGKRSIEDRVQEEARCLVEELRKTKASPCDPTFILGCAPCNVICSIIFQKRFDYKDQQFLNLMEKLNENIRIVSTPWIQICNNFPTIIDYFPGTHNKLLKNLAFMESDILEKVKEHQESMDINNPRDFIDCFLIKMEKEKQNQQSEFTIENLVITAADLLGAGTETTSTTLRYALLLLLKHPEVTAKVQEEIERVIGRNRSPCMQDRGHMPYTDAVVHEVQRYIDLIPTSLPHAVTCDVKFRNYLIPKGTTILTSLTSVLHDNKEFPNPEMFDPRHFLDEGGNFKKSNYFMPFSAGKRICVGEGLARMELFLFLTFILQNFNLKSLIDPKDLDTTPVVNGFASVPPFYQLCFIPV
PLK1 inh: blocks human PLK1 kinase activity; P53350; recombinant PLK1 kinase, TR-FRET peptide phosphorylation; inhibition, % at 10 µM; actives 0.53% (n = 97,000); AID 619;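 active = inhibition of 50% or more in the single-concentration screen; inactive = inhibition below 50%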
CYP2C9 inhib: blocks human cytochrome P450 2C9; actives 20% (n = 96,000); CYP2C9 Supersomes, luciferin-H conversion, luminescence; P11712; inhibition, % at 5 µM;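 active = blocking of liver enzyme CYP2C9 beyond about 50% at 5 µM, limit read from the data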
CYP2C19 act: activators of human cytochrome P450 2C19; AID 1025; 96,000 tested, under 10 active; P33261; recombinant CYP2C19, luciferin-H EGE luminescence; stronger effect = higher value; 0 = fully inhibited enzyme, 1 = untreated enzyme; activation factor at 5 µM;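 active = activation factor of at least 2 at 5 µM in the primary screen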
Plk1 PBD FP: inhibitors of human Plk1 polo box domain binding; Plk1 PBD phosphopeptide binding, fluorescence polarization; actives 0.13% (n = 97,000); inhibition, %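 (tested at about 20 µM)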; P53350; AID 693; in the data active = inhibition above about 34%, passing the limit was not always enough
Numbers stand for hits; n = inactive; x = not tested or not shown.

SMILES	CYP2C9 activ	CYP2C19 inhib	PLK1 inh	CYP2C9 inhib	CYP2C19 act	Plk1 PBD FP
COc1ccc(OCCCC(=O)Nc2ccc3c(c2)OCO3)cc1	n	n	n	68.2	n	n
COCCOC(=O)c1[nH]c2c(c1C)C(=O)CC(c1ccccc1)C2 (centres undefined)	x	x	n	x	x	n
CCc1ccccc1NC(=O)C1CC(c2ccc(F)cc2)=NO1 (centres undefined)	n	82.7	n	n	n	n
O=C(NCCCN1CCCC1=O)c1cc(NS(=O)(=O)c2ccc(F)cc2)cc(NS(=O)(=O)c2ccc(F)cc2)c1	n	n	n	n	n	n
CC(=O)/C=C(\C)NCCNc1c(F)c(F)c(CO)c(F)c1F	n	79	x	n	n	x
COc1cc(OC)cc(C(=O)NCc2cccnc2)c1	n	62	n	n	n	n
NC(=O)C1CCN(C(=O)CSc2nc3c(c(-c4ccccc4)n2)CCCC3)CC1	n	n	n	72.8	n	n
CCOC(=O)N/N=C(\C)c1ccc(Br)cc1	n	n	n	n	n	n
COc1ccc(OC)c(S(=O)(=O)NC2CCCCC2)c1	n	n	n	n	n	n
CC1(C)C(=O)OC(C(=O)c2ccc(C(C)(C)C)cc2)C(C)(C)C1=O (centres undefined)	n	n	n	n	n	n
CCOC(=O)N1CCN(C(=O)CCSc2ccccc2)CC1	n	71	n	n	n	n
O=C(c1cccs1)n1cc(C(=S)N2CCOCC2)c2ccccc21	n	68	n	n	n	n
Cc1ccc(C(c2ccc(C)o2)c2cccc([N+](=O)[O-])c2O)o1	n	n	n	n	n	n
CC(=O)C1CCN(Cc2ccccc2)CC1	n	n	n	n	n	n
CC1(C)Cc2c(C#N)c(SCc3ccccc3)nc(N3CCOCC3)c2CO1	n	n	n	88	n	n
CN(C(=S)NC(=O)CCCOc1ccc(Cl)cc1Cl)c1ccccc1	n	n	n	n	n	n
O=C(CCc1nc(-c2ccccc2)c(-c2ccccc2)o1)OCc1ccc(Cl)cc1	n	n	n	n	n	n
CCSC1=C(C#N)C(c2ccc(Cl)cc2)C2=C(CCCC2=O)N1 (centres undefined)	n	94	n	94	n	n
Cc1cc(N2CCC(C)CC2)c(F)cc1[N+](=O)[O-]	n	n	n	n	n	n
O=C(NCC(c1ccc(F)cc1)N1CCOCC1)c1ccc(Br)o1 (centres undefined)	n	61	n	n	n	n
CC(C)(C)SCCNC(=O)CSCc1ccc([N+](=O)[O-])cc1	n	n	n	n	n	n
C=CCn1c(SCC(=O)c2ccc(O)c(O)c2)nnc1-c1ccccc1OC	n	75	n	n	n	n
O=[N+]([O-])c1cc(C(F)(F)F)ccc1N/N=C/c1cc2ccccc2nc1Cl	n	n	n	n	n	n
CC(=O)c1c(C(C)=O)c(C)n(Cc2ccccc2)c1C	n	n	n	n	n	n
O=C(Cn1cnc2sc(-c3ccccc3)cc2c1=O)NCc1ccco1	n	n	n	n	n	n
SMILES	CYP2C9 activ	CYP2C19 inhib	PLK1 inh	CYP2C9 inhib	CYP2C19 act	Plk1 PBD FP
Cc1ccc(C)c(C2=CSC3=NCCN23)c1	n	52	n	n	n	n
COCCn1c(C)cc(C(=O)COC(=O)c2cc3c(s2)CCC3)c1C	n	57	n	n	n	n
CN(C)C/C(Cl)=C(\Cl)c1ccccc1	n	57	n	n	n	n
CCOC(=O)c1c(NC(=O)c2ccccc2C)sc2c1CC(C)(C)OC2	n	n	n	77.1	n	n
CCCOc1ccc(CC(=O)NCC2(c3ccccc3)CCOCC2)cc1OC	n	n	n	n	n	n
COc1ccc(NC(=O)CN(c2cc(C)cc(C)c2)S(=O)(=O)c2c(C)noc2C)cc1OC	n	n	x	50	n	x
O=C(O)c1ccc(COc2ccc(CO)cc2Cl)cc1	n	n	n	n	n	n
O=C(Cc1nn[nH]n1)NCc1ccccc1Cl	n	n	x	n	n	x
OCc1nc2ccccc2n1CCCOc1ccc(Br)cc1	n	n	n	n	n	n
O=c1ccc(/C=C/c2ccccc2)nn1Cc1ccccc1	n	n	n	64	n	n
COc1ccc(NC(=O)N2CCN(c3cccc(C(F)(F)F)c3)CC2)cc1	n	n	n	n	n	n
O=C(CSc1nc(N2CCCCC2)nc(N2CCCCC2)n1)c1ccccc1	n	n	n	78.8	n	n
Cc1ccccc1N/C(SCc1ccc(Cl)cc1)=C(/C#N)C(=O)NCc1ccco1	n	85	n	55	n	n
CC(C)(C)c1cc(CN2CCC(O)CC2)cc(C(C)(C)C)c1O	n	n	n	n	n	n
O=C(C1CCN(S(=O)(=O)c2cccc3nsnc23)CC1)N1CCn2c1nc1ccccc12	n	n	n	n	n	n
O=C(COC(=O)c1ccccc1)NCc1ccco1	n	n	n	n	n	n
O=C(COC(=O)c1ccc(N2CCCC2=O)cc1)NCc1ccco1	n	n	x	n	n	x
CC(C)NC(=O)Cn1nnc(-c2ccc(Cl)cc2)n1	n	n	n	n	n	n
CCOC(=O)Oc1ccc2oc(=O)cc(C)c2c1	n	n	x	n	n	x
CCSc1nc2sc3c(c2c(=O)n1CC)CC(C)(C)OC3	n	n	n	n	n	n
CN(C)CCCn1c(SCC(=O)Nc2sc3c(c2C#N)CCCC3)nnc1-c1ccncc1	n	n	n	n	n	n
CC/C(=C\C(=O)c1ccncc1)Nc1ccc(O)cc1	n	86.9	n	n	n	n
O=C1CC(c2cccc(Br)c2)c2cc3c(cc2N1)CCC3 (centres undefined)	n	n	n	55	n	n
CC(=O)C1=C(C)OC(N)=C(C#N)C1c1ccco1 (centres undefined)	n	n	n	n	n	n
Cc1ccc(S(=O)(=O)NC(C(=O)OCC(=O)NC(=O)c2cccn2C)C(C)C)cc1 (centres undefined)	n	59.2	x	n	n	x
SMILES	CYP2C9 activ	CYP2C19 inhib	PLK1 inh	CYP2C9 inhib	CYP2C19 act	Plk1 PBD FP
O=c1[nH]c2cc3c(cc2cc1C(c1nnnn1CC1CCCO1)N1CCCC1)OCO3 (centres undefined)	n	n	n	n	n	n
CN(C)c1nc(N2CCN(c3ccc(F)cc3)CC2)c(C#N)c(=O)o1	2.2	82	n	n	n	n
O=C(Nn1cnnc1)C(c1ccccc1)c1ccccc1	n	n	n	n	n	n
Cc1csc(NC(=O)CSc2nc(C(C)C)nc3c2c(=O)n(C)c(=O)n3C)n1	x	x	66	x	x	n
O=C(NCCc1ccncc1)Nc1cccc(Cl)c1	n	98.5	n	98.1	n	n
O=C1CCCc2c1cc(C(=O)Nc1ccc(Cl)cn1)c(=O)n2-c1ccccc1	n	n	n	78	n	n
Cc1cc(-n2nnc3ccccc32)nc2ccccc12	n	n	n	n	n	n
